31 molecules from PubChem BioAssay AID588331 (National Center for Advancing Translational Sciences (NCATS), 2011) can be followed below.

Records with an inconclusive call do not appear. Unmarked numbers belong to inactive results. Calls of active or inactive are those of the source. Calls come from the whole dose curve; as a rule, active = well fitted inhibition curve with a large enough effect; inconclusive = small, poorly fitted or top-dose-only effect; inactive = flat fitted curve, though single readings scatter.

The assay relates to Trypanosoma brucei 6-phosphofructokinase (PFK). The assay can be described thus: Confirmatory Assay to Find Inhibitors of T. brucei phosphofructokinase: High F6P. The settings on record: Kinase-Glo luminescence; series mostly up to 57.5 µM; activity change, negative = inhibition: at the top concentration. The text has this: Various species of the protozoan family Trypanosomatidae are responsible for a range of serious human diseases in tropical and subtropical areas of the world. […] Many of the disorders caused by trypanosomatids are fatal if left untreated, but most currently used drugs are inefficient and toxic. […] Oxidative metabolism involving the mitochondrial tricarboxylic acid cycle and oxidative phosphorylation are repressed in these parasites, and recent RNA interference (RNAi) experiments have shown that even partial depletion of certain individual glycolytic enzymes can lead to the death of cultured parasites. One such glycolytic enzyme, phosphofructokinase (PFK), catalyzes the formation of fructose-1,6-bisphosphate (F1,6BP) and ADP from fructose-6-phosphate (F6P) and ATP, and in many metabolic circumstances makes an important contribution to the control of flux through the glycolytic pathway. As a specific glycolytic target, PFK is particularly attractive as it catalyzes the first irreversible step in glycolysis, and structural and kinetic studies have shown very substantial and essential differences from corresponding host enzymes, allowing for the discovery of parasite-selective inhibitors. A luminescent secondary assay was also performed that used luciferase-based nucleotide detection (ADP-Glo, Promega) similar to the qHTS, but that alternatively used saturating concentrations (10x Km concentrations) of ATP or F6P to determine if inhibitor potencies were shifted due to particular substrate competition. […] NIH Molecular Libraries Probe Production Network [MLPCN] NIH Chemical Genomics Center [NCGC] Grant: 1 R03 MH092153-01 PI Name: Malcolm Walkinshaw, University of Edinburgh
Substrate buffer was dispensed into white, solid 1536-well plates at 3 uL/well in 0.1M triethanolamine (TEA) buffer, pH 8.0, containing final concentrations of 5 mM MgCl2 and 0.01% Tween20. Standard substrate buffer contained 0.5 mM fructose-6-phosphate (F6P) and 0.1 mM ATP, high ATP substrate buffer contained 0.5 mM fructose-6-phosphate (F6P) and 1mM ATP, high F6P substrate buffer contained 5mM fructose-6-phosphate (F6P) and 0.1 mM ATP, and high ATP/F6P buffer contained 5 mM fructose-6-phosphate (F6P) and 1 mM ATP. Then, 23 nl of compounds or DMSO were delivered to each well using a pin tool. One uL of T. brucei PFK (0.1 M TEA, 0.01% Tween20, 0.1% bovine serum albumin (BSA) and 1.25 nM PFK, final concentrations) was then dispensed, and plates were incubated at room temperature for 45 min. The luminescent detection reagent, Kinase-Glo Plus (Promega), was then added at 2ul/well and incubated for ten minutes at room temperature. The plates were measured on a ViewLux plate reader for luminescent signal using a clear filter with a one second exposure. The %Activity was determined from the corrected luminescence values. 1x (1.25nM) and 0x PFK enzyme controls (untreated) were included to normalize %Activity of identified inhibitors; 0x enzyme values corresponded to 100%Activity (full inhibition), while 1x PFK enzyme values were used to normalize 0% Activity (no inhibition).
For `Cc1cc(NS(=O)(=O)c2ccc(NS(=O)(=O)Cc3ccc(Cl)c(Cl)c3)cc2)no1`, the “activity change, negative = inhibition” value is 7.09%. Regarding `Cc1cc(NS(=O)(=O)c2ccc(NC(=O)Cc3ccc(Cl)c(Cl)c3)cc2)n(C)n1`, the Potency is 13 µM (active). The same measure, in the same setting: under `O=C(Cc1ccc(Cl)c(Cl)c1)Nc1ccc(S(=O)(=O)Nc2cncnc2)cc1` stands 9.19 µM (active). For the molecule `Cc1cc(NC(=O)c2ccc(NC(=O)Cc3ccc(Cl)c(Cl)c3)cc2)no1`, the “activity change, negative = inhibition” value was 3.41%. On the same count and under the same terms, the figure for `COc1ccc(CC(=O)Nc2ccc(S(=O)(=O)Nc3cc(C)on3)cc2)cc1C` is 1.36%. Take `Cc1cc(N(C)S(=O)(=O)c2ccc(NC(=O)Cc3ccc(Cl)c(Cl)c3)cc2)no1`: the Potency is 16.3 µM (active). Same read-out and setting: under `O=C(Cc1ccc(Cl)c(Cl)c1)Nc1ccc(S(=O)(=O)Nc2cccc(C(=O)O)c2)cc1` stands 4.61 µM (active). Consider `Cc1cc(NS(=O)(=O)c2ccc(NC(=O)Cc3ccccc3)cc2)no1`, for which the “activity change, negative = inhibition” value was -9.12%. Take `Cc1cc(NS(=O)(=O)c2ccc(NC(=O)Cc3ccc(Cl)c(Cl)c3)cc2)on1`: the Potency was 3.26 µM (active). Still for that read-out and setting: the figure for `Cc1cc(NS(=O)(=O)Cc2ccc(NC(=O)Cc3ccc(Cl)c(Cl)c3)cc2)no1` is 16.3 µM (active). `Cc1cc(NS(=O)(=O)c2ccc(C(=O)NCc3ccc(Cl)c(Cl)c3)cc2)no1`: the Potency is 25.9 µM (active). As for `Cc1cc(NS(=O)(=O)c2ccc(NC(=O)Cc3ccc(Cl)cc3)cc2)no1`, the Potency is 20.6 µM (active).

Take `O=C(Cc1ccc(Cl)c(Cl)c1)Nc1ccc(S(=O)(=O)Nc2ccn[nH]2)cc1`: the Potency was 5.8 µM (active). Turning to `Cc1cc(NS(=O)(=O)c2ccc(NC(=O)Cc3ccc(C)c(C)c3)cc2)no1`, the “activity change, negative = inhibition” value was -3.32%. Turning to `O=C(Cc1ccc(Cl)c(Cl)c1)Nc1ccc(S(=O)(=O)Nc2ccc(C(=O)O)cc2)cc1`, the Potency is 4.11 µM (active).

For the molecule `Cc1cc(NS(=O)(=O)c2ccc(NC(=O)Cc3ccc(Cl)c(C(F)(F)F)c3)cc2)no1`, the Potency is 5.8 µM (active). For the molecule `O=C(Cc1ccc(Cl)c(Cl)c1)Nc1ccc(S(=O)(=O)Nc2cccc(O)c2)cc1`, the Potency is 14.6 µM (active). As for `Cc1cc(NS(=O)(=O)C2CCN(C(=O)Cc3ccc(Cl)c(Cl)c3)CC2)no1`, the “activity change, negative = inhibition” value is -0.566%. On to `O=C(Cc1ccc(Cl)c(Cl)c1)Nc1ccc(S(=O)(=O)O)cc1`, for which the Potency was 5.17 µM (active). Regarding `CCOC(=O)c1cccc(NS(=O)(=O)c2ccc(NC(=O)Cc3ccc(Cl)c(Cl)c3)cc2)c1`, the “activity change, negative = inhibition” value is 6.32%.

For the molecule `Cc1cc(NS(=O)(=O)c2ccc(NC(=O)Cc3ccc(Cl)c(F)c3)cc2)no1`, the Potency is 8.19 µM (active).

Take `Cc1cc(NC(=O)c2csc(NC(=O)Cc3ccc(Cl)c(Cl)c3)n2)no1`: the “activity change, negative = inhibition” value is 2.82%. On the same count and under the same terms, the figure for `Cc1cc(N[S+](=O)([O-])c2ccc(NC(=O)Cc3ccc(Cl)nc3)cc2)no1` is -2.67%; for `Cc1cc(NS(=O)(=O)c2ccc(NC(=O)C(C)(C)c3ccc(Cl)c(Cl)c3)cc2)no1` it is -0.0491%. Take `Cc1cc(NS(=O)(=O)c2ccc(N(C)C(=O)Cc3ccc(Cl)c(Cl)c3)cc2)no1`: the Potency is 10.3 µM (active). As to `Cc1cc(NS(=O)(=O)c2ccc(NC(=O)c3ccc(Cl)c(Cl)c3)cc2)no1`, the “activity change, negative = inhibition” value is -3.99%. For `Cc1cc(N[S+](=O)([O-])c2ccc3cc(NC(=O)Cc4ccc(Cl)c(Cl)c4)ccc3c2)no1`, the Potency is 36.6 µM (active). Take `COc1ccc(CC(=O)Nc2ccc(S(=O)(=O)Nc3cc(C)on3)cc2)cc1OC`: the “activity change, negative = inhibition” value is 4.52%. `Cc1cc(NS(=O)(=O)CCNC(=O)Cc2ccc(Cl)c(Cl)c2)no1`: the “activity change, negative = inhibition” value is 4.19%.

As to `Cc1cc(NS(=O)(=O)c2ccc(NC(=O)Cc3ccc(Cl)c(Cl)c3)cc2)no1`, the Potency is 3.66 µM (active). Consider `O=C(Cc1ccc(Cl)c(Cl)c1)Nc1ccc(S(=O)(=O)Nc2ccon2)cc1`, for which the Potency was 2.06 µM (active).
